# Source: ChEMBL document CHEMBL4513216, “Probing the Open Global Health Chemical Diversity Library for Multistage-Active Starting Points for Next-Generation Antimalarials” (ACS Infect Dis, 2020)
# Screen size: about 65,000 compounds; about 2,100 (3.2%) showed an effect of 50% or more. The median lay at about -52%. Many of the other results were omitted from the sample, so strong results are more common in it than they were.
# Tested on: Plasmodium falciparum
# Test: Screen against P. falciparum Asexual Blood Stage (ABS), at 5uM
# Format: functional, Dd2
# Settings: tested at 5 uM
row,Structure (SMILES),INHIBITION [%]
1,CC(=O)NCCN1CCC(c2cccs2)CC1,6.31
2,Cn1cc(CN2C[C@H](N3CCOCC3)[C@@H]3OCCC[C@@H]32)cn1,-93.3
3,COc1nccc(N2CC[C@@H](N3CCCCCC3)[C@H](O)C2)c1C#N,52.3
4,CCOC(=O)c1ccc(S(=O)(=O)NCc2cccnc2N(C)C)cc1,54.1
5,COc1ccc(NC(=O)c2cccc(CN3CCCC3C)c2)cc1OC (centres undefined),51.1
6,COCCN1CCC(c2nc3ccc(NC4CCC4)cn3n2)CC1,-2.13
7,O=C([C@H]1CCCO1)N1CCCC2(COCCN(c3ccccc3)C2)C1 (some centres undefined),25.2
8,Cc1nc(CN2CCCC(NCc3cccc4ccccc34)C2)no1 (centres undefined),58.3
9,Cc1noc(C)c1CCC(=O)N1CCCN(Cc2cccs2)CC1,-63
10,Cc1cccc2c(CCNC(=O)[C@H](N)c3ccccc3)c[nH]c12,61.2
11,OC1(CNCc2cnc(N3CCOCC3)nc2)CCCCC1,-74.5
12,NC(=O)NC(=O)CCN1CCCC1c1cccc2c1OCCO2 (centres undefined),24.8
13,CN(C)c1ncc(C2Nc3cc(Cl)ccc3C3=NCCCN32)cn1 (centres undefined),-9.81
14,CS(=O)(=O)Nc1ccn(Cc2ccc(Cl)cc2)n1,-58.2
15,Cc1cc(C[C@@H]2COC[C@H]2NCc2ccc(Cl)c(Cl)c2)on1,-65.7
16,CC(C)(C)c1ccc(S(=O)(=O)CCN2CCNC(=O)CC2)cc1,-97.7
17,COC1[C@@H]2CC[C@H]1CN(c1nc(C)nc3sccc13)C2 (some centres undefined),-88.3
18,CC(NC(=O)N1CCN(c2cccs2)CC1)c1ccc(C#N)cc1 (centres undefined),63.2
19,Cc1cccc2c1ccn2CCC(=O)Nc1c2c(nn1C)CSC2,-53.4
20,Cc1cccc(=O)n1CCC(=O)N1CC[C@](C)(O)[C@H](C)C1,-97.5
21,O=S(=O)(c1cccc(Cl)c1)N1CCCC(Cn2cncn2)C1 (centres undefined),-36.3
22,COc1cc(-c2cc(NC3CCCC3)nc3[nH]ccc23)nc(N)n1,62.5
23,COc1c(CNC2CCOc3ccccc32)c(C(C)C)nn1C (centres undefined),-20.7

row,Structure (SMILES),INHIBITION [%]
1,Cc1cc2c(cc1NC(=O)NC(C)(C)C)OCO2,-23.5
2,O=C(NCCCNc1ccc(C(F)(F)F)cn1)c1ccc(F)cc1Br,-29.4
3,c1cc(CC2CCCNC2)nc(NCCc2cnccn2)c1 (centres undefined),-96.3
4,CCc1c(C)sc2c1c(N)nc(=O)n2CCN(C)C,17.4
5,COc1cccc(CN2CC(=O)N(c3ccccc3C)CC2C)c1OC (centres undefined),53.8
6,CCOCC(=O)NCCn1ccc(-c2ccccn2)n1,-74.8
7,N#Cc1ccc(N2CCC3(CC2)CC(OCc2cccnc2)CO3)cc1 (centres undefined),-57.3
8,NCC1Cc2cc(-c3cnccn3)cc(Cl)c2O1 (centres undefined),-13.4
9,Nc1ncc(-c2ccc(Cl)cc2)c(C2CCCNC2)n1 (centres undefined),48.9
10,Cc1ccc(CNC(=O)c2ccc(=O)n(C)n2)c(OCC2CC2)c1,-124
11,O=S(=O)(N1CCCC1)N1CC[C@H](c2ccccc2)[C@H]2NCCCC[C@H]21,48.5
12,Cc1nccc(C(=O)NC(CN2CCCC2=O)c2ccccc2)n1 (centres undefined),-66.1
13,CC(=O)N1CCCC(c2ccc(Br)cn2)C1 (centres undefined),-147
14,CNC(=O)c1cn2cc(-c3ccccc3Cl)n(CC=C(C)C)c(=O)c2n1,68.2
15,c1ccc(-c2cc(CNCCN3CCCC3)c3nnnn3c2)cc1,-1.88
16,NC(=O)C1CCN(c2nccc(-c3c[nH]nc3C3CCCCC3)n2)CC1,16.3
17,Cc1nc(NC2(CN3CCCCC3)CCCCC2)c2cnn(C)c2n1,56
18,Clc1ccc(C(CNCc2ccncc2)n2cccn2)cc1 (centres undefined),-50.1
19,CN(C)c1ccnc(N2CCC(NCCOc3ccccc3)CC2)n1,61.5
20,CC(C)N(C)C(=O)C1CCN(Cc2cnc3ccccn23)CC1,-38.4
21,CN1CCN(c2ncc(-c3cnccn3)c([C@H]3CCCO3)n2)CC1,-10.1
22,CCOCC(O)c1nc2c([nH]1)CC(C)(C)CNC2=O (centres undefined),-96.9
23,Cc1ccc(CCNc2nc(-c3ccncc3)nc3c2CCNCC3)o1,-88.2

row,Structure (SMILES),INHIBITION [%]
1,CCC1CCC(NCCN2CCOCC2)CC1 (centres undefined),5.69
2,Cc1nc(NC2CCCCC2)cc(C2CCCNC2)n1 (centres undefined),-0.566
3,O=C(NCCc1cccnc1)c1cn(CCN2CCNCC2)nn1,-75.5
4,COCCO[C@H]1CCN(Cc2ccoc2)[C@H]1Cc1cccnc1,-10.4
5,COc1ccc(C[C@H]2CN(C3CCOCC3)CC[C@@H]2OCC2CC2)cc1,60.9
6,O=C(c1cccc(-n2cccn2)c1)N1CCCOC(CN2CCCC2)C1 (centres undefined),53.4
7,CNC(=O)[C@@H](c1ccccc1OC)N1CCC[C@H]1C(=O)NCCN(C)C,-199
8,CN1C(=O)CC(c2ccccc2)C12CCN(CC1CCOCC1)CC2 (centres undefined),36.1
9,COc1ccccc1NC(=O)CC(C)NCCc1sc(C)nc1C (centres undefined),22.2
10,COCCO[C@H]1CCN(Cc2cccnc2)[C@H]1Cc1cccnc1,3.22
11,Cc1nc(N(C)CCN(C)C)c2cnn(C)c2n1,-71.9
12,CCc1c(C)nc2cc(C3CCN(CCc4ccccc4)C3)nn2c1O (centres undefined),-23
13,CCC(CO)N(Cc1ccc(C(=O)O)cc1)Cc1ccsc1 (centres undefined),-74.7
14,COc1ccccc1CNC(Cc1cccs1)c1nc(C)cs1 (centres undefined),-11.1
15,Cc1noc([C@@H]2CCO[C@@H]3CCN(Cc4ccc(C)s4)C[C@@H]32)n1,10.3
16,CCc1nc(CCNC(=O)Nc2ccc(C(=O)NC)cc2)cs1,-114
17,Cc1ccc(C(=O)N2CCC3(CCN3Cc3ccc(F)cc3)C2)cn1 (centres undefined),-74.2
18,COCCOCC(=O)N1C[C@@H]2CC[C@H](Oc3ccccc3)[C@@H]2C1,-114
19,Cc1cc(=O)[nH]c(=O)n1Cc1ncc(-c2ccccc2C(=O)O)s1,-46.1
20,Cc1ccc(CN2CCOC3(COCCN(CCN(C)C)C3)C2)o1 (centres undefined),-69.1
21,O=C1CC(c2ccc(F)cc2)c2cnn(C3CCCC3)c2N1 (centres undefined),-115
22,CCC(=O)N1CCN(C(=O)CCn2cccn2)CC1,-114
23,CCC(C)N(Cc1cccnc1)C(=O)c1ccc(F)c(O)c1 (centres undefined),-68.4
